Screens: PubChem, National Center for Advancing Translational Sciences (NCATS)
Most compounds without a hit are left out; they make up all but 19% or so of the library.
TDP1 cell CPT: growth inhibition of DT40 Tdp1-/-;hTDP1 cells with camptothecin (screen for TDP1 inhibitors); actives 12% (n = 420,000); AID 686979; Potency, µM (series often up to 46.2 µM), for inactives: top-dose activity change, negative = growth inhibition, actives largely listed as inhibitors; chicken DT40 Tdp1-/-;hTDP1 cells + 20 nM CPT, ATP luminescence, 48 h; also: potency is read from the fitted curve at half-maximal effect; nearly all actives have a fitted effect of over 55% in size
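Chicken DT40 Tdp1-/- cells complemented with human TDP1, 400 cells/well, exposed to compounds plus 20 nM camptothecin for at least 48 h at 37 C; viability read as ATP content by CellTiter-Glo luminescence.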
HT1080 IDH1KD tx: toxicity to HT-1080 IDH1 knockdown cells (counter line) | Potency, µM (doses to about 46.1 µM), inactives show at the highest dose activity, negative = toxicity, most hits filed as cytotoxic | actives 2% (n = 360,000) | HT-1080 IDH1 knockdown viability, ATP luminescence, 48 h;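 also: potency is read from the fitted curve at half-maximal effect; 0% = DMSO wells and -100% = cell-free medium wells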
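Knockdown cells (IDH1KD HT-1080) received compounds 2 h after plating at 750 cells/well and were kept 48 h at 37 °C in 5% FBS RPMI. A CellTiter-Glo luminescence read gave % activity for curve fitting.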
IL-1B inflam inh: inflammasome signaling inhibition, IL-1 beta readout; THP-1 LPS/ATP IL-1B secretion, AlphaLISA, 16 h; stronger effect = lower value; activity change, % at 57.5 µM; actives 4.7% (n = 360,000); AID 743279; in the data active = activity change below about -50%; inconclusive = mostly about -30% to -49%
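THP-1 cells pretreated 1 hr with compounds (up to 57.5 uM final), then stimulated with LPS (250 ng/mL final) plus ATP (1.25 mM final); secreted IL-1B measured by AlphaLISA after 16 hr, decreased signal indicating inhibition.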
DT40 TDP1 no CPT: qHTS for Inhibitors of human tyrosyl-DNA phosphodiesterase 1 (TDP1): qHTS in cells in absence of CPT; AID 686978, 2013; DT40 Tdp1-/- hTDP1 cells, no CPT, ATP luminescence, 48 h; actives 15% (n = 420,000); Potency, µM (series often up to 46.2 µM), for inactives: at the top dose activity change, negative = growth inhibition, actives largely listed as inhibitors; also: potency is read from the fitted curve at half-maximal effect; nearly all actives have a fitted effect of over 55% in size
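Seeded 400 DT40-hTDP1 cells/well (vehicle DMSO, no 20 nM CPT); pinned compounds; ≥48 hr at 37 °C; CellTiter-Glo luminescence as viability measure.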
HT1080-NT tox: kills 2HG-producing HT-1080-NT fibrosarcoma cells. HT-1080-NT fibrosarcoma viability, CellTiter-Glo ATP luminescence, 48 h. Potency, µM (doses to about 46.1 µM), inactives show top-dose activity, negative = less viability, usual class: cytotoxic. actives 1.6% (n = 360,000). AID 686970;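 also: NT is the 2HG producing partner of a matched IDH1 knockdown line; potency is read from the fitted curve at half-maximal effect; 0% = DMSO-treated cells and -100% = media-only wells without cells; nearly all actives have a fitted effect of over 55% in size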
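Fibrosarcoma NT cells, 750 per well in 5% FBS RPMI, were exposed to compound for 48 hours. Viability: CellTiter-Glo luminescence.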
Numbers without * were called inactive; ? = inconclusive; / = no result shown; [ ] = remark or other dose. Unless noted, calls follow the shape of the dose curve; as a rule, active = well fitted curve in the direction sought with a large enough effect; inconclusive = small, poorly fitted or top-dose-only effect, or another doubt; inactive = no such curve, though single readings can be large; an effect the other way counts as inactive or inconclusive. Unless noted, % is scaled to controls: 0 for no effect and ±100 for the full control effect.

SMILES | TDP1 cell CPT | HT1080 IDH1KD tx | IL-1B inflam inh | DT40 TDP1 no CPT | HT1080-NT tox
Cc1ccc2[nH]cc(/C=C/c3cc[n+](C)cc3)c2c1 | 4.1µM* | ? | -7 | 2.6µM* | ?
COc1ccc(CNC(=O)c2sc(=O)n(Cc3ccc(C)cc3)c2C)cc1 | ? | -2% | ? | ? | 5%
COCCSc1nnc(NC(=O)C2CC(=O)N(CCc3ccc(F)cc3)C2)s1 (centres undefined) | 1% | 4% | 28 | ? | 13%
NC(=Nc1ccccc1)N(c1ccccc1)c1ccccc1 | ? | -17% | 6 | 13µM* | -1%
CC(C)CN(C(=O)COC(=O)CSc1ccc([N+](=O)[O-])cc1)C1CCS(=O)(=O)C1 (centres undefined) | -15% | 13% | 1 | -17% | 10%
Cc1ccc(C)c(SCC(=O)Nc2cccc(S(=O)(=O)NC3=NCCCCC3)c2)c1 | -27% | -10% | -11 | ? | -4%
Cc1[nH]c2ccccc2c1C1N2CC3(C)CN1CC(C)(C2)C3=O (centres undefined) | -15% | / | / | -13% | /
COc1ccc(NS(=O)(=O)c2cccc(C(=O)N3CCN(c4ccccc4O)CC3)c2)cc1 | ? | 12% | -9 | ? | 5%
CCCc1nc(SC)ncc1C(=O)N1CCN(c2ccc(Cl)cc2)CC1 | ? | / | / | 23µM* | /
Cc1ccc(C(=O)C(C)Oc2cccc(NC(=O)c3ccco3)c2)cc1 (centres undefined) | ? | 0% | -17 | 26µM* | -1%
O=C1C(c2ccncc2)=C(O)c2ccccc21 | ? | -8% | -11 | 18µM* | -3%
COc1ccc(CNC(=O)Cn2c(=O)n3nc(-c4ccc(OC)cc4)nc3c3ccccc32)cc1 | 0% | / | / | -24% | /
COc1ccc(NS(=O)(=O)c2cccc(C(=O)N3CCOCC3)c2)cc1 | -23% | 2% | -2 | -35% | 7%
NC(N)=NC(N)=Nc1ccc(O)cc1 | 12% | 4% | 1 | 2% | 2%
O=S(=O)(c1ccccc1)c1nc(-c2ccco2)oc1N1CCCCC1 | 1% | -3% | 15 | ? | 0%
CC1(C)OC2COC(c3[nH]nc4c(=O)[nH]c(=O)[nH]c34)C2O1 (centres undefined) | 10% | 10% | -11 | -8% | 5%
COc1ccccc1CNc1nc(NC(C)C)nc2cc(-c3ccccc3)sc12 | 2.6µM* | ? | -115* | 4.1µM* | ?
O=C(CCc1nc2cccnc2n1Cc1cccs1)Nc1cccc(C(F)(F)F)c1 | 16µM* | / | / | 10µM* | /
O=C(NCc1ccccc1)C1C(c2ccc3c(c2)OCO3)=Nc2ccccc2N1C(=O)c1ccccc1 (centres undefined) | 23µM* | -24% | -1 | 15µM* | -18%
O=C(Nc1nnc(-c2ccc3c(c2)CCCC3)o1)c1ccccc1 | 5.2µM* | ? | 110 | 5.8µM* | ?
O=c1c2ccccc2nc(N/N=C/c2c(O)ccc3ccccc23)n1O | 3.7µM* | ? | 136 | 5.2µM* | ?
CC(C)(C)c1nnc2sc(SCC(=O)N3CCCc4ccccc43)nn2c1=O | ? | 2% | -29 | 23µM* | 0%
O=C(CN1C(=O)COc2ccc(S(=O)(=O)N3CCCCCC3)cc21)NCc1ccc(Cl)cc1 | ? | / | / | -24% | /
O=C(CCNS(=O)(=O)c1ccc2c(c1)CCN2C(=O)C1CC1)N1CCN(c2cccc(Cl)c2)CC1 | 5.8µM* | / | / | 9.2µM* | /
COC(=O)C1=CN(c2ccc(Oc3ccccc3)cc2)C(N)=C(C#N)C1c1ccc(-c2ccccc2)cc1 (centres undefined) | ? | 6% | -11 | ? | -2%
SMILES | TDP1 cell CPT | HT1080 IDH1KD tx | IL-1B inflam inh | DT40 TDP1 no CPT | HT1080-NT tox
CCOc1ccc(Cl)cc1-c1cc(C(=O)NC(C)C)[nH]n1 | ? | -6% | 19 | ? | 5%
C=C[C@H]1C(C(=O)OCC)=CC[C@@H](c2ccccc2)N1S(=O)(=O)c1ccc(C)cc1 | 23µM* | -17% | 13 | 21µM* | -15%
COC(=O)c1c(NC(=O)CN2CCCC(C)C2)c2c(C)cccc2n1C (centres undefined) | ? | -4% | -11 | 6.5µM* | -12%
COC(=O)c1ccc(C23CC4(C2)[C@H](CN(CC2CCCCC2)[C@@H]4c2ccccc2)C3c2ccc(C(F)(F)F)cc2)cc1 (some centres undefined) | ? | -1% | 0 | ? | -6%
CCCc1cc(=O)n2nc(N3CCC(C(=O)N4CCN(c5ccc(OC)cc5)CC4)CC3)sc2n1 | 2.6µM* | 13µM* | 17 | 5.8µM* | ?
CCOC(=O)CN1C(=O)N[C@@H](c2cccc(F)c2)C(C(=O)OC)=C1C | ? | -12% | 17 | ? | -1%
CC(=O)N1c2ccc(S(=O)(=O)N3CCC(C(=O)Nc4cc(C)cc(C)c4)CC3)cc2CC1C (centres undefined) | ? | -1% | 0 | ? | -2%
CN(C[C@H](c1ccccc1)N(C[C@H](Cc1ccccc1)N(CCc1ccccc1)N=O)N=O)N=O | 18µM* | 3% | -3 | ? | 2%
CC(NC(=O)Nc1ccc(Br)cc1)C(C)(C)C (centres undefined) | ? | 0% | 15 | ? | 6%
CC(=O)NCCc1nc2cc(NC(=O)COc3cccc(C)c3)ccc2n1C | -11% | 18% | 12 | -11% | ?
CCc1cccc(C)c1Nc1nn2c(=O)c3ccccc3nc2s1 | 12µM* | / | / | 23µM* | /
COc1cccc(NC(=O)CSc2ccc(-c3sc(C)nc3C)nn2)c1 | 15µM* | -15% | -20 | 15µM* | -11%
OC1(c2ccccc2)CN(c2ccccc2)C2=[N+]1CCS2 (centres undefined) | ? | 1% | -66* | -28% | 5%
Cc1cccc(NC(=O)c2sc(C)nc2C)c1 | 0% | 10% | -2 | -5% | 8%
c1ccc(-c2nnc(CN3CCCCC3)o2)cc1 | -6% | -5% | 14 | -12% | -4%
CCOC(=O)[C@]12CCCC=C1N(Cc1ccc3c(c1)OCO3)C(=O)[C@H](CC(=O)NCCc1ccccc1OC)C2 | ? | -28% | ? | 16µM* | ?
CCC(C)n1c(-c2cccs2)nc2nc3ccccc3nc21 (centres undefined) | 18µM* | -2% | 17 | 12µM* | -2%
CN1CCN(C(=O)c2cc([N+](=O)[O-])cc([N+](=O)[O-])c2)CC1 | -3% | 1% | 40 | 16% | -5%
N#C/C(=C\c1ccc(OCc2ccccc2)cc1)C(=O)Nc1ccc(C(=O)O)cc1 | -8% | 16% | -12 | -14% | 22%
CCOC(=O)N1CCN(Cc2ccc3c(c2)CN(C(=O)c2cc(-c4ccccc4)no2)CCO3)CC1 | ? | / | / | 23µM* | /
CCOC(=O)c1ccc(-c2ccc(/C=C(\C#N)c3nc4ccc(C)cc4[nH]3)o2)cc1 | 23µM* | / | / | 2.6µM* | /
CCCCCN(C(=O)CCC(=O)OC(C)C(=O)Nc1cccc(C#N)c1)c1c(N)n(CCCC)c(=O)[nH]c1=O (centres undefined) | -3% | -6% | -8 | 1% | 0%
O=C1C=C(c2ccoc2)N2CCC[C@H]2C1 | 4% | 4% | 25 | -21% | 11%
